From PubChem BioAssay AID1159580 (chemical genetic matrix, 2015)
“And” between values parts separate entries of the source, which are not always exact repeats. Identical values can stand only once. Hit rate of the full screen: of about 5,500 compounds, about 2,000 (36%) were called active. About 18% were inconclusive and are not listed. Cut-off read from the data, not from the text of the source: active = normalized growth mostly below about 0.91 (no sharp cut-off); inconclusive = no clear call, values can overlap the other calls; inactive = mostly above about 0.92. This is one part of the list.

Test: chemical genetic growth profiling, strain panel (AID 1159580);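 note: tested at 20 µM; growth read once vehicle control cultures reached saturation at 30 °C; 1 = growth at the plate median or of vehicle wells; lower values mean less growth of the strain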
Settings: S. cerevisiae deletion strains, growth OD

Measured: normalized growth

Nc1c2ccccc2nc2ccccc12
inactive: locus YBR021W, strain FUR4, stronger effect = lower value 1.02 | locus YBR171W, strain sec66, stronger effect = lower value 1.09 | locus YBR229C, strain ROT2, stronger effect = lower value 1.01 | locus YDL185W, strain tfp1, stronger effect = lower value 1 | locus YDR137W, strain rgp1, stronger effect = lower value 0.983 | locus YDR159W, strain sac3, stronger effect = lower value 0.875 | locus YDR334W, strain swr1, stronger effect = lower value 0.93 | locus YDR392W, strain spt3, stronger effect = lower value 0.825 | locus YER110C, stronger effect = lower value 0.977 | locus YER155C, strain BEM2 (second series), stronger effect = lower value 0.913 | locus YER155C, strain BEM2, stronger effect = lower value 1.01 | locus YGL167C, strain pmr1, stronger effect = lower value 1.01 | locus YGL240W, strain doc1, stronger effect = lower value 0.914 | locus YIL073C, strain SPO22, stronger effect = lower value 0.681 | locus YJL129C, strain trk1, stronger effect = lower value 1.05 | locus YJL134W, strain LCB3, stronger effect = lower value 1.01 | locus YJL154C, strain vps35, stronger effect = lower value 0.993 | locus YJL168C, strain set2, stronger effect = lower value 0.972
active: locus YAL013W, strain DEP1, stronger effect = lower value 0.734 | locus YAL021C, strain ccr4, stronger effect = lower value 0.568 | locus YAL026C, strain drs2, stronger effect = lower value 0.675 | locus YAL030W, strain snc1, stronger effect = lower value 0.566 | locus YBL061C, strain skt5, stronger effect = lower value 0.754 | locus YBR009C, strain hhf1, stronger effect = lower value 0.378 | locus YBR023C, strain chs3, stronger effect = lower value 0.759 | locus YBR231C, strain swc5, stronger effect = lower value 0.61 | locus YBR279W, strain paf1, stronger effect = lower value 0.55 | locus YCL011C, strain gbp2, stronger effect = lower value 0.526 | locus YCL016C, strain dcc1, stronger effect = lower value 0.453 | locus YCL029C, strain bik1, stronger effect = lower value 0.412 | locus YCL061C, strain MRC1, stronger effect = lower value 0.801 | locus YCL069W, strain vba3, stronger effect = lower value 0.732 | locus YCR088W, strain abp1, stronger effect = lower value 0.737 | locus YDL005C, strain med2, stronger effect = lower value 0.781 | locus YDL035C, strain GPR1, stronger effect = lower value 0.478 | locus YDL040C, strain nat1, stronger effect = lower value 0.838 | locus YDL074C, strain BRE1, stronger effect = lower value 0.484 | locus YDL101C, strain DUN1, stronger effect = lower value 0.782 | locus YDL134C, strain PPH21, stronger effect = lower value 0.729 | locus YDL192W, strain arf1, stronger effect = lower value 0.622 | locus YDR001C, strain nth1, stronger effect = lower value 0.89 | locus YDR069C, strain doa4, stronger effect = lower value 0.5 | locus YDR101C, strain arx1, stronger effect = lower value 0.483 | locus YDR150W, strain NUM1, stronger effect = lower value 0.838 | locus YDR162C, strain NBP2, stronger effect = lower value 0.698 | locus YDR195W, strain ref2 1.23 [resistant] | locus YDR297W, strain sur2, stronger effect = lower value 0.662 | locus YDR318W, strain mcm21, stronger effect = lower value 0.565 | locus YDR335W, strain msn5, stronger effect = lower value 0.782 | locus YDR388W, stronger effect = lower value 0.481 | locus YDR502C, strain sam2, stronger effect = lower value 0.513 | locus YEL003W, strain gim4, stronger effect = lower value 0.679 | locus YEL037C, strain rad23, stronger effect = lower value 0.57 | locus YEL061C, strain CIN8 (second series), stronger effect = lower value 0.885 | locus YEL061C, strain CIN8, stronger effect = lower value 0.793 | locus YER015W, strain faa2, stronger effect = lower value 0.693 | locus YER016W, strain bim1, stronger effect = lower value 0.69 | locus YER111C, strain swi4, stronger effect = lower value 0.886 | locus YER167W, strain BCK2, stronger effect = lower value 0.614 | locus YFR010W, strain ubp6, stronger effect = lower value 0.615 | locus YGL078C, strain dbp3, stronger effect = lower value 0.681 | locus YGL086W, strain mad1, stronger effect = lower value 0.595 | locus YGL173C, strain kem1, stronger effect = lower value 0.567 | locus YGL227W, strain vid30, stronger effect = lower value 0.885 | locus YGL248W, strain PDE1, stronger effect = lower value 0.671 | locus YGL253W, strain hxk2, stronger effect = lower value 0.535 | locus YGR078C, strain PAC10, stronger effect = lower value 0.735 | locus YGR135W, strain pre9, stronger effect = lower value 0.709 | locus YGR229C, strain SMI1, stronger effect = lower value 0.694 | locus YGR252W, strain gcn5, stronger effect = lower value 0.544 | locus YHR013C, strain ard1, stronger effect = lower value 0.557 | locus YHR027C, strain rpn1, stronger effect = lower value 0.73 | locus YHR030C, strain SLT2, stronger effect = lower value 0.796 and 0.77 | locus YHR079C, strain IRE1 (second series), stronger effect = lower value 0.535 | locus YHR079C, strain IRE1, stronger effect = lower value 0.763 | locus YHR094C, strain hxt1, stronger effect = lower value 0.801 | locus YHR129C, strain ARP1, stronger effect = lower value 0.808 | locus YHR142W, strain chs7, stronger effect = lower value 0.706 | locus YHR200W, strain rpn10, stronger effect = lower value 0.674 | locus YIL066C, strain RNR3, stronger effect = lower value 0.737 | locus YIL125W, strain kgd1, stronger effect = lower value 0.803 | locus YIR030C, strain dcg1, stronger effect = lower value 0.59 | locus YJL092W, strain hpr5, stronger effect = lower value 0.659 | locus YJL095W, strain BCK1 (second series), stronger effect = lower value 0.684 | locus YJL095W, strain BCK1, stronger effect = lower value 0.563 and 0.76 | locus YJL115W, strain asf1, stronger effect = lower value 0.861 | locus YJL164C, strain tpk1, stronger effect = lower value 0.462 | locus YJL166W, strain qcr8, stronger effect = lower value 0.549 | locus YJL187C, strain SWE1 (second series), stronger effect = lower value 0.524 | locus YJR043C, strain POL32, stronger effect = lower value 0.717 | locus YJR066W, strain TOR1, stronger effect = lower value 0.744
